Assay [1] has as its target Cellular tumor antigen p53 (Homo sapiens) (UniProt P04637). Nature of the assay: TOX21_p53_BLA_p2_ratio: Tox21 HCT-116 p53 Agonism Beta-lactamase Assay, Ratio, Phase 2 (AID 2283592). An outline of the steps:
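HCT116 cells carrying a p53-responsive beta-lactamase reporter were plated, incubated 5 h at 37C, then dosed with compounds in DMSO (217-fold dilution) for 16 h. CCF4-AM substrate was added for 2 h at room temperature; the 460/530 nm emission ratio gave gain-of-signal activity relative to DMSO.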

Assay [2] can be described thus: TOX21_p53_BLA_p3_viability: Viability Assessment in the Tox21 HCT-116 p53 Agonism Beta-lactamase Assay, Phase 3 (AID 2283593).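 Also: cells exposed to compound for 16 h before reading.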 An outline of the steps: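 HCT116 cells, 4000/well, dosed 5 h after plating by pin transfer (217-fold dilution from DMSO stock) and incubated 16 h at 37C, 5% CO2. Viability read as ATP luminescence with CellTiter-Glo after 30 min at room temperature.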

Assay [3] is described as follows: TOX21_p53_BLA_p5_viability: Viability Assessment in the Tox21 HCT-116 p53 Agonism Beta-lactamase Assay, Phase 5 (AID 2283600). An outline of the steps: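 Cells were plated at 4000/well, rested 5 h at 37C, then given compounds in DMSO (217-fold dilution) for 16 h at 37C, 5% CO2. Following the CCF4-AM beta-lactamase read, CellTiter-Glo was added and luminescence was read after 30 min at room temperature.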

Assay [4] addresses Cellular tumor antigen p53 (Homo sapiens) (UniProt P04637). The assay can be described thus: TOX21_p53_BLA_p4_ratio: Tox21 HCT-116 p53 Agonism Beta-lactamase Assay, Ratio, Phase 4 (AID 2283601). The method in brief: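 HCT-116 p53 beta-lactamase reporter cells (4000/well) preincubated 5 h, then compound (217-fold dilution of DMSO stock) for 16 h at 37C. CCF4-AM substrate added 2 h at room temperature; 460/530 nm emission ratio fitted upward versus DMSO.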

Assay [5] can be described thus: TOX21_p53_BLA_p4_viability: Viability Assessment in the Tox21 HCT-116 p53 Agonism Beta-lactamase Assay, Phase 4 (AID 2283597).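 Also: hits lower the luminescence signal meaning cytotoxicity.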 An outline of the steps: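 HCT116 p53-bla cells (4000/well) rested 5 h at 37C, then received compounds in DMSO (217-fold dilution) for 16 h at 37C, 5% CO2. CellTiter-Glo was added after the CCF4-AM read, and luminescence was read after 30 min at room temperature.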

The target of assay [6] is Cellular tumor antigen p53 (Homo sapiens) (UniProt P04637). Nature of the assay: TOX21_p53_BLA_p5_ratio: Tox21 HCT-116 p53 Agonism Beta-lactamase Assay, Ratio, Phase 5 (AID 2283599). An outline of the steps: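 HCT-116 p53-bla cells (4000/well) plated 5 h, dosed with compound (217-fold DMSO dilution) for 16 h at 37 C; CCF4-AM substrate 2 h at room temperature. Activity is the 460/530 nm emission ratio (405 nm excitation), fitted in gain-of-signal direction versus DMSO.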

Assay [7] has the same target. The assay can be described thus: TOX21_p53_BLA_p3_ratio: Tox21 HCT-116 p53 Agonism Beta-lactamase Assay, Ratio, Phase 3 (AID 2283596). An outline of the steps: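 HCT116 p53-bla cells (4000/well) given compound in DMSO (217-fold dilution) after 5 h, incubated 16 h at 37C. CCF4-AM substrate 2 h at room temperature; 460/530 nm emission ratio, gain fitted against DMSO.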

The structures appear in SMILES notation. Where “and” joins values, the source holds several entries; their conditions need not be identical. Equal values may be shown once. Results filed as inconclusive are left out. Some structures have more than one record in an assay (separate samples or runs), and their calls can disagree. Calls of active or inactive are those of the source. The calls were made as follows: active = hit-call score of the fitted dose curve at least 0.9, where 1 is the maximum; inconclusive = response in the unintended direction; inactive = score below 0.9.

Cellular tumor antigen p53 (Homo sapiens), sequence (P04637 whole entry, looked up): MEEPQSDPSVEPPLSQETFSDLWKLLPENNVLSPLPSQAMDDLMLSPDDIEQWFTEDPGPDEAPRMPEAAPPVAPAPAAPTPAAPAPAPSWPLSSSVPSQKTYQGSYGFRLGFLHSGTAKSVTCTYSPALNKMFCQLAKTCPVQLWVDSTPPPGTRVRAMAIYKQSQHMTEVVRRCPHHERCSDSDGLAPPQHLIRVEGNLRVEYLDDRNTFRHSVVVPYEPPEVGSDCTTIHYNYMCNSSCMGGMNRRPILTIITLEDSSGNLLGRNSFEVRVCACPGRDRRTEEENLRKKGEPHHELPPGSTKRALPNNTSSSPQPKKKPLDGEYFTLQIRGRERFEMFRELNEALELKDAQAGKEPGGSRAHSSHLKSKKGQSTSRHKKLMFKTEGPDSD

With `Cc1cnc[nH]1`, the result in assay [1], in assay [2], in assay [3] and in assay [4] was inactive.
On to `C#CC(C)(O)CC` (stereo unspecified), for which the result in assay [1], in assay [2], in assay [5], in assay [6], in assay [3] and in assay [4] was inactive.
Usually AC50 stands for the midpoint of the concentration-response curve, whichever way the signal moves. Turning to `CCCCCCCCCCCCCCCCn1cc[n+](C)c1`, the AC50 in assay [1] was 51.5 µM (active) and 29.9 µM (active) and 17.5 µM (active); in assay [7], 9.54 µM (active); in assay [6], 78.3 µM (active) and 41.3 µM (active). For the same compound, the result in assay [7] and in assay [6] was inactive.
As to `c1ccc2c(c1)Sc1ccccc1N2C[C@@H]1CN2CCC1CC2`, the outcome in assay [1], in assay [7], in assay [5] and in assay [6] was inactive. Further, the AC50 in assay [4] was 43.6 µM (active).
Consider `Oc1cccc(Cl)c1Cl`, for which the result in assay [1], in assay [7], in assay [5], in assay [6], in assay [3] and in assay [4] was inactive.
On to `S=C=NCc1ccccc1`, for which the outcome in assay [1], in assay [6], in assay [3] and in assay [4] was inactive. Further, the AC50 in assay [7] is 42.9 µM (active).
As to `O=Cc1ccc(Cl)cc1Cl`, the outcome in assay [1], in assay [7], in assay [6], in assay [3] and in assay [4] was inactive.
For the compound `CN1CCc2cc3c(cc2C1O)OCO3` (stereo unspecified), the AC50 in assay [1] is 46.3 µM (active); in assay [7], 61.2 µM (active); in assay [6], 46.3 µM (active); in assay [4], 46.3 µM (active). For the same compound, the compound was classed as inactive in assay [3].
Consider `c1ccc2c(c1)OCC(C1=NCCN1)O2` (stereo unspecified), for which the outcome in assay [1], in assay [7], in assay [5], in assay [6] and in assay [4] was inactive.

These data come from PubChem BioAssay (EPA / NIEHS).
